# Rab9 prom act: Rab9 promoter activation; Huh7 Rab9 promoter-luciferase reporter, luminescence, 24 h; Potency, µM (doses to about 9.22 µM), for inactives: top-dose activation, negative = inhibition, hits mostly activators; 320,000 tested, 2.8% active; also: % of control where 0% means no effect; nearly all actives have a fitted effect of over 60% in size
#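 Cell-based reporter: Huh7 stable for Rab9 promoter-driven luciferase, plated in reduced-serum medium with 10% FBS at 1500 cells/well, compound-treated 24 h at 37 °C, luminescence read after 10 min reagent.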
# SMN2 splice enh: enhancers of SMN2 splice variant expression | AID 1458 | Potency, µM (titrated, usually from 46.1 µM), without a hit: top-dose activity change, positive = activation, most hits filed as activators | HEK293 SMN2-luciferase splicing reporter, luminescence, 30-36 h | 210,000 tested, 2.8% active; also: % of control where 0% means no effect; nearly all actives have a fitted effect of over 55% in size
#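 HEK293 cells carry an SMN2 minigene-luciferase reporter in which exon 7 inclusion puts luciferase in frame. Cells were seeded at 2000 cells/well, attached for 10-12 hours, then exposed to compounds for 30-36 hours at 37C before ONE-Glo luminescence.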
# NPC1 prom act: activates the NPC1 promoter; Huh7 NPC1 promoter luciferase reporter, 24 h; Potency, µM (top dose mostly 9.22 µM), inactives show at the highest dose activation, usual class: activators; 320,000 tested, 2.4% active; AID 485313; also: % of control where 0% means no effect; nearly all actives have a fitted effect of over 60% in size
#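 Stably transfected Huh7 (NPC1 promoter→luciferase), 1500 cells/well in Opti-MEM + 10% FBS, 2 h settle, then compound 24 h at 37 °C. Luminescence after 10 min with Amplite reagent.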
# KinaseGlo FLuc: counter-screen: inhibitors of Kinase-Glo firefly luciferase; 200,000 tested, 0.28% active; Potency, µM (titrated, usually from 38.3 µM), inactives show top-dose activity change, negative = inhibition, usual class: inhibitors; Kinase-Glo luciferase, ATP luminescence, 8 min; Q27757; AID 1379; also: % is scaled to controls: 0 for no effect and ±100 for the full control effect; nearly all actives have a fitted effect of over 60% in size
#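 Recombinant Kinase-Glo luciferase, 10 uM ATP (linear range), luciferin; imidazole pH 7.2 / KCl / MgCl2 / Tween / BSA buffer; 8 min RT; luminescence.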
# FLuc counter: counter-screen for miR-21 project: firefly luciferase inhibitors or activators; Potency, µM (top dose mostly 57.5 µM), without a hit: at the top dose activity change, negative = inhibition, hits mostly inhibitors; purified FLuc, Km substrates, luminescence inhibition; 360,000 tested, 6.9% active;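 also: plate controls were vehicle for no effect and reference inhibitor for full effect; nearly all actives have a fitted effect of over 55% in size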
# Target sequence (P08659 whole entry, looked up): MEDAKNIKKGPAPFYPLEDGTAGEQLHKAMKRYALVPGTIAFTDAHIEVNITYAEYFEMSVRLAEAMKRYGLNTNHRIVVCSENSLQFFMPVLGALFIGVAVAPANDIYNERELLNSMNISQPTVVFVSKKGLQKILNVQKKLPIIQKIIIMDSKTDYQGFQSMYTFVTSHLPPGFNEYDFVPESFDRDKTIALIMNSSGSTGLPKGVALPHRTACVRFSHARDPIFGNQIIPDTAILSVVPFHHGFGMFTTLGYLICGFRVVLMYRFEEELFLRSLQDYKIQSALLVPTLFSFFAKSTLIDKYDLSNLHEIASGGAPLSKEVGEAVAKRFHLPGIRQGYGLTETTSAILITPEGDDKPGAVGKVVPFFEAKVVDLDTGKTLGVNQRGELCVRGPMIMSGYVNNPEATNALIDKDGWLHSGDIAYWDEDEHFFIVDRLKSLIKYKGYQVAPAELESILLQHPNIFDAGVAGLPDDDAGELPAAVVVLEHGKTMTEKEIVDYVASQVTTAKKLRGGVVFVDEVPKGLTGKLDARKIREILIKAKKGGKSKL
#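 Purified P. pyralis luciferase (10nM final) with 10uM D-luciferin and 10uM ATP (Km levels) in 50mM Tris acetate pH 7.5, 10mM Mg acetate, 0.01% Tween-20, 0.05% BSA; qHTS 6-point titration, ~60 µM downward; luminescence read.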
# ELG1 genotox: induces genotoxicity in HEK293T cells with luciferase-tagged ELG1; HEK293T ELG1-luciferase reporter, luminescence, 16 h; Potency, µM (series often up to 46 µM), for inactives: at the top dose activity change, positive = activation, hits mostly activators; 330,000 tested, 1.3% active; also: % of control where 0% means no effect; nearly all actives have a fitted effect of over 60% in size
#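 Genotoxic stress is detected as increased luminescence from luciferase-tagged ELG1 in HEK293T cells, measured with ONE-Glo after a 16 hr treatment at 37 °C.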
# Numbers without * were called inactive; ? = inconclusive; . = no result shown; [ ] = another dose, or the depositor's remark. A selection: hits, their analogues and other compounds. The true share with any hit is near 7.5%. Calls follow the shape of the dose curve; as a rule, active = well fitted curve in the direction sought with a large enough effect; inconclusive = small, poorly fitted or top-dose-only effect, or another doubt; inactive = no such curve, though single readings can be large; an effect the other way counts as inactive or inconclusive. Potency is read from the fitted curve at half-maximal effect.
SMILES,Rab9 prom act,SMN2 splice enh,NPC1 prom act,KinaseGlo FLuc,FLuc counter,ELG1 genotox
O=C(Cc1ccccc1)N/N=C/c1ccc(OCC(=O)Nc2ccccc2)cc1,9%,-5%,-1%,3%,0%,-2%
O=C(COc1ccc(Br)cc1)Nc1ccc(Cc2ccncc2)cc1,-9%,-13%,-4%,2%,-16%,-3%
Cc1ccc(-c2csc(N)n2)s1,8%,3%,?,-9%,15µM*,?
Cc1ccc(C(=O)Nc2nc(-c3ccc(F)cc3)cs2)o1,17%,.,13%,.,30µM*,-1%
NNc1nc(-c2ccccc2)cs1,16%,-48%,14%,-3%,?,?
Cc1ccc(S(=O)(=O)NCC2CCC(C(=O)NCCc3ccc(Cl)cc3)CC2)cc1 (stereo unspecified),.,.,.,.,-2%,.
CCOC(=O)c1c(C)[nH]c(C(=O)CSc2ccccc2)c1C,0.4µM*,.,0.56µM*,.,0.54µM*,0.65µM*
COc1cccc(C(=O)NC(=S)Nc2nnn(C)n2)c1,-4%,13%,-1%,-5%,1%,10%
CCCN(CCC)C(=O)Cn1c(=O)n(-c2ccc(OC)cc2OC)c(=O)c2c3c(sc21)CCC3,.,2%,.,.,3%,.
COc1ccc(OC)c(CNc2ccc3c(c2)nc(C)n3C)c1,-3%,.,1%,.,-16%,0%
COc1ccc(-c2c(C#N)c(SCC(=O)Nc3ccc(Br)cc3)nc(C)c2C(=O)Nc2ccccc2)cc1,.,2%,.,.,0%,.
O=C(Cc1ccccn1)c1ccc(Cl)cc1,2.8µM*,.,?,.,12µM*,?
O=C(N/N=C/c1cc([N+](=O)[O-])ccc1O)NC12CC3CC(CC(C3)C1)C2,-2%,-36%,14%,4%,?,15µM*
Cc1ccc(CCNC(=O)c2sc3nc4n(c(=O)c3c2C)CCCC4)cc1,.,.,.,.,-8%,.
Cc1ccc(C(=O)Nc2nc3ccc(S(C)(=O)=O)cc3s2)o1,2.5µM*,4µM*,2.8µM*,13µM*,3µM*,?
Cc1cccc(OCC(=O)Nc2nccs2)c1C,0.35µM*,.,0.35µM*,.,1.5µM*,2.1µM*
CN(C)CCCNc1c2c(nc3cc(-c4cccc(F)c4)nn13)CCC2,-2%,.,-4%,0%,1%,4%
CCCCc1ccc(Nc2ncnc3nc[nH]c23)cc1,?,5%,?,-4%,11µM*,8.2µM*
COc1ccc2c(CCNC(=O)Nc3ccccc3)c[nH]c2c1,4%,.,-10%,8%,0%,-1%
COc1ccc(OCc2cc(C(=O)N(C)Cc3nnc(C)o3)no2)c(Cl)c1,3.5µM*,.,3.2µM*,.,8.5µM*,?
CCCCc1ccc(-n2nc3cc(Cl)c(NC(=O)c4ccc(OC)cc4)cc3n2)cc1,.,-1%,.,.,-3%,.
O=C1c2sc3nc4ccccc4n3c2C(=O)N1c1ccccc1Cl,14%,?,-3%,0%,?,1%
COc1cc(/C=N/NC(=O)CCC(=O)Nc2ccc(C)cc2)ccc1O,13%,-34%,-2%,3%,-18%,0%
CCc1nnc(NC(=O)c2cc(Cl)ccn2)s1,2.5µM*,.,2.2µM*,.,15µM*,16µM*
COc1ccc(C(=O)NNc2ncnc3c2cnn3-c2ccc(C)cc2C)cc1,.,.,.,.,-11%,.
SMILES,Rab9 prom act,SMN2 splice enh,NPC1 prom act,KinaseGlo FLuc,FLuc counter,ELG1 genotox
COc1ccccc1CCNC(=O)Cc1c(C)c2c(O)cc(C)cc2oc1=O,.,3%,.,.,-6%,.
CCOC(=O)c1c(NC(=O)c2ccc(S(=O)(=O)N3CCC(C)CC3)cc2)sc2c1CCN(C)C2,.,.,.,.,-3%,.
O=C(NC(=S)Nc1ccccc1)c1cccs1,?,.,2µM*,.,17µM*,?
COc1ccc(-c2cc(C(=O)NC(C)C)no2)cc1,1.1µM*,13µM*,2.5µM*,-3%,5.4µM*,6.5µM*
Cc1cc(C(=O)N2CCN(S(C)(=O)=O)CC2)sc1-c1ccccc1,-4%,-14%,-3%,-8%,6%,6%
O=C(Nc1cccnc1)c1ccc(CSc2ccccc2)cc1,24%,.,2%,.,-16%,9%
CCC(CC)C(=O)Nc1nc2c(s1)CC(C)CC2 (stereo unspecified),.,.,.,.,-21%,.
CCOC(=O)c1cnc2c(ccc3ccccc32)c1Nc1ccc(OC)c(OC)c1,.,-1%,.,.,-1%,.
CCc1ccc2c(c1)NC(c1ccc(F)cc1)=NC(c1ccncc1)=N2,.,0%,.,.,-9%,.
O=C1N/C(=N\N=C\c2cccs2)SC1Cc1cccc(Cl)c1 (stereo unspecified),-10%,-51%,-17%,6%,-4%,0%
O=C(/C=C/c1ccc(-c2ccccc2[N+](=O)[O-])o1)c1ccc(Br)cc1,3%,-13%,19%,4%,?,5%
Cc1cc(=O)oc2cc(OCC(=O)Nc3nccs3)ccc12,4µM*,.,2µM*,.,5.4µM*,10µM*
Cc1nc(NC(=O)/C=C/c2ccccc2)sc1C(=O)N(C)C,?,41%,24%,3%,13µM*,16%
COc1ccc(-c2csc(NC(=O)c3ccoc3C)n2)cc1,?,14%,?,1%,12µM*,?
COc1cc(Cl)ccc1OCc1cc(C(=O)NCC(C)c2ccccc2)no1 (stereo unspecified),2%,.,-2%,.,21µM*,-2%
Cc1ccc(N2C(=O)c3n[nH]c(C)c3C2c2ccco2)cc1 (stereo unspecified),23%,?,?,1%,8.5µM*,?
COc1ccc(NC(=O)c2ccc(-c3ccc(OC)cc3)s2)cc1,3%,10µM*,-6%,0%,-1%,9%
N/C(=N\OC(=O)/C=C/c1ccccc1Cl)c1cccnc1,?,.,?,.,7.6µM*,21µM*
CC(C)c1ccc(C(=O)CSc2n[nH]c(-c3ccncc3)n2)cc1,3%,33%,3%,11%,15µM*,-1%
CCOc1ccc(NC(=O)CNc2cccc(S(=O)(=O)N3CCCCCC3)c2)cc1OCC,.,.,.,.,.,-1%
O=C(Oc1ccc2c(c1)C(=O)c1ccccc1CO2)c1ccccc1,14%,-7%,1%,-2%,21µM*,?
Oc1ccccc1/C=N/NC(=S)NC1CC2CCC1C2 (stereo unspecified),2.8µM*,.,2µM*,.,27µM*,12%
CCOCCOC(=O)COc1ccc(N2C(=O)c3ccccc3C2=O)cc1,-6%,2%,-7%,-5%,19µM*,-7%
CCCOc1ccc(/C=N/NC(=O)CSc2ccccn2)cc1OC,?,.,2%,.,11µM*,13%
COc1ccc(-c2csc(NC(=O)CSc3nc(SC)ns3)n2)cc1,26%,22µM*,?,-1%,?,?
CCOc1ccc(S(=O)(=O)Nc2ccc(-c3ccc(OC)nn3)cc2)cc1,.,.,.,.,-4%,.
Cn1cc(Br)c(C(=O)N/N=C/c2cc3c(cc2Cl)OCO3)n1,?,.,2.8µM*,.,6µM*,?

# Screening data from PubChem BioAssay.
